Several values for one entry are separate records, joined by “and”; a condition that tells them apart may be missing. Equal entries are not always repeated. This is part of a sample that, as a whole, favours compounds with a hit. Of some 83,000 tested, about 20% had one in any assay.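 Negative percent growth values reflect cell death: -40 means 40% of the cells present at the start died, and -100 means all died.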 Activity calls are given as the source filed them. How the source made its calls: active means growth percent below 10; inactive means the rest.
Test system: MDA-MB-468 breast
Test: NCI-60 one-dose screen, 48 h (100 = growth as untreated, 0 = no growth, -100 = all killed)
Settings: 10 µM unless noted

Q: For `COCCOc1ccc2ncc(C#Cc3cncc(C(=O)Nc4ccc(CN5CCN(C)CC5)c(C(F)(F)F)c4)c3)n2n1`, which growth is on record?
A: 7.9% (active)

Q: `CCN1C(=O)N(CC)C2C1NC(=S)N2/N=C/c1ccc(OC)cc1` (stereo not drawn) was tested. Which growth did it give?
A: 26.8% (inactive)

Q: Which growth does the source give for `Cc1cccc(C)c1NCc1nc(-c2ccccc2)n[nH]1` here?
A: 122% (inactive)

Q: `CC1=C2[C@@H](CC1)[C@]1(C)O[C@@](C(C)C)(C[C@H]1OC(=O)CO)[C@H]2OC(=O)C1CC1c1ccccc1` (stereo partly drawn) was tested. Which growth did it give?
A: 93.3% (inactive)

Q: For `CCN(CC)CCOc1ccc2c(-c3ccccc3)c(-c3ccc(OC)cc3)c(=O)oc2c1`, which growth is on record?
A: 44.5% (inactive)

Q: Which growth does the source give for `COc1ccc(CNS(=O)(=O)/N=C2\NC(=O)NC2=C(Cl)Cl)cc1` here?
A: 19.4% (inactive)

Q: How did the growth turn out when `COc1cc(/C=C/C(=O)c2cccs2)ccc1OCc1ccc(Cl)nc1` was run?
A: 57.6% (inactive)

Q: For `O=C(CN1C=NC2C(N3CCOCC3)=NC=NC21)c1cccc2ccccc12` (stereo not drawn), which growth is on record?
A: 85.9% (inactive)

Q: `O=C1CC(c2ccccc2)Cc2nc3ccc(Cl)cc3cc21` (stereo not drawn) was tested. Which growth did it give?
A: 10.2% (inactive)

Q: How did the growth turn out when `Nc1[nH][nH]c(=O)c1N=Nc1ccccc1` was run?
A: 105% (inactive) and 98.5% (inactive)

Q: For `O=C(NC1CC(F)C1)c1cc2cccnc2n1-c1ccc(Cl)c(Cl)c1` (stereo not drawn), which growth is on record?
A: 101% (inactive)

Q: How did the growth turn out when `Cc1cc(O)c(C(C)C)cc1S(=O)(=O)O` (tested in a mixture with another compound) was run?
A: 91.8% (inactive) and -40.1% (active) and 115% (inactive)

Q: Which growth does the source give for `Cc1cc(N2CCCC2)nc(N(CCCNc2ccnc3cc(Cl)ccc23)Cc2ccccn2)n1` here?
A: 53.2% (inactive)

Reference: PubChem BioAssay (NCI)
